aSyn 5UTR act: Activators via SNCA 5'UTR binding, MLPCN; 7.1% of 300,000 active; alpha-synuclein 5'UTR reporter, activators screen; activity score, % (tested at 7.5 µM), hits read low; in the data active means activity score below about -60%
Large screens that a line does not name were inactive. Not all results are given here.

Cc1nn(-c2ccc(Br)cc2)c(=O)c2ccccc12	aSyn 5UTR act -113
CN(/N=C/c1cccnc1)c1cnc2ccccc2n1	aSyn 5UTR act -139.2
Cc1cccc(Nc2nc(N)nc(CSc3nccn3C)n2)c1	aSyn 5UTR act -99.5
O=C(CN1C(=O)c2ccccc2S1(=O)=O)c1ccc(Cl)cc1Cl	none
Cc1ccc(NC(=O)Cc2noc3ccccc23)nc1	aSyn 5UTR act -69.2
N#Cc1ccc(-c2csc(NC3=NCCCCC3)n2)cc1	aSyn 5UTR act -73
CN(C)c1ccc(/C=N\NC(=O)c2cccc3cc[nH]c23)cc1	aSyn 5UTR act -69
Cc1cc(NC(=O)Nc2ccccc2Cl)no1	aSyn 5UTR act -74
CCOc1ccc(CC(=O)Nc2ccc(NC(=O)c3ccco3)cc2)cc1OCC	none
O=C(CN1C(=O)S/C(=C\C=C\c2ccccc2)C1=O)Nc1ccc(O)cc1	aSyn 5UTR act -150
COc1ccc(/C=N/Nc2snc(SC)c2C#N)cc1OC	aSyn 5UTR act -146
CC(C)Cc1cc(-c2ccco2)c(C#N)c(N)n1	none
COc1ccc([C@@H]2[C@@H]3C(=O)N(C(C)(C)C)C(=O)[C@@H]3[C@]3(Cc4ccccc4)C(=O)N(c4cccc(C)c4)C(=O)N23)cc1	aSyn 5UTR act -62.9
CCCn1nc(NC(=O)COC)c2cc3cc(C)ccc3nc21	aSyn 5UTR act -96
CSc1nsc(SCC(=O)Nc2nc3ccccc3s2)n1	aSyn 5UTR act -71
O=c1[nH]nc(Cc2ccc3ccccc3n2)c2ccccc12	aSyn 5UTR act -71
Cc1cccc(N=Nc2ccc(O)c3ncccc23)c1	none
C/C(Cl)=C/CSc1nn2c(=O)c3ccccc3nc2s1	aSyn 5UTR act -100
Cn1nc(-c2ccc(Cl)cc2)c2cc(C(=O)NCCCN3CCOCC3)sc21	aSyn 5UTR act -134
Cc1nc(-c2ccc(Cl)cc2)sc1C(=O)O	aSyn 5UTR act -101
COC(=O)c1cccc(NC(=O)Nc2ccc(Cl)cc2Cl)c1	aSyn 5UTR act -103
CC(C)(C)Cc1nnc(NC(=O)c2ccc3c(c2)OCO3)s1	aSyn 5UTR act -112.0
C/C(=N\OCc1ccc(C#N)cc1)c1ccccc1	aSyn 5UTR act -119.8
Cc1csc(NC(=O)c2nc3nccc(C)n3n2)n1	aSyn 5UTR act -147.2
CN(/N=C/c1cc(Br)cc(Br)c1O)c1cccc(C(F)(F)F)n1	none
CCN(CC)c1ccc(/C=C2\SC(=O)N(C(C)C)C2=O)o1	aSyn 5UTR act -103
COc1ccc(N/C=C\C(=O)c2ccc(Br)cc2)cc1OC	aSyn 5UTR act -108
Cc1cccc(/C(N)=N/OC(=O)Cc2ccccc2)c1	aSyn 5UTR act -142
Cc1ccc(Nc2nc(NCc3ccco3)c3ccccc3n2)cc1	aSyn 5UTR act -139
CCOc1ccc(C(=O)Oc2ccc(NC(C)=O)cc2)cc1	none
C[n+]1c(/C=C/c2ccc3c(c2)OCO3)ccc2ccccc21	aSyn 5UTR act -150
c1ccc(CCNc2ccnc3cc4ccccc4cc23)cc1	none
COc1ccc(-c2c(C)nc3c(-c4ccccn4)cnn3c2N)cc1	aSyn 5UTR act -181
Fc1ccc2nc3[nH]c4ccccc4c3nc2c1	aSyn 5UTR act -161
Cc1ccc(OCC(=O)c2cc(C)n(CC(F)(F)F)c2C)c([N+](=O)[O-])n1	aSyn 5UTR act -72.3
COC(=O)Cn1c(=NC(=O)c2ccc([N+](=O)[O-])s2)sc2cc(Br)ccc21	aSyn 5UTR act -68
CNc1ncc(C(=O)c2ccccc2)s1	aSyn 5UTR act -66.1
C(=N/Nc1nc(-c2ccccc2)cc(-c2ccccc2)n1)/c1cccnc1	aSyn 5UTR act -121
Cc1cc(C(=O)N/N=C/c2c[nH]c3ccccc23)cs1	aSyn 5UTR act -73.8
O=C(Nc1cccc([N+](=O)[O-])c1)c1ccc2c(c1)OCCO2	aSyn 5UTR act -124
C/C(=N/Nc1ccnc2cc(Cl)ccc12)c1ccc(N)cc1	aSyn 5UTR act -177.3
COc1ccc(/C=N/NC(=O)c2nc(-c3ccccc3)n(-c3ccccc3)n2)c(O)c1	none
O=c1cc(-c2ccc(O)c(O)c2)oc2cc(O)cc(O)c12	aSyn 5UTR act -206.6
CS(=O)(=O)N1CCN(c2nc3ccccc3s2)CC1	aSyn 5UTR act -80
COc1ccc2cc(C#N)c(SCC(=O)Nc3nonc3C)nc2c1	aSyn 5UTR act -79.4
COc1cc(NC(=O)C/C(C)=N/NC(=O)c2ccccn2)c(OC)cc1Cl	aSyn 5UTR act -80
O=C(c1cc2cc(Cl)ccc2[nH]1)N1CCCCC1	aSyn 5UTR act -84.5
CCCc1ccc(-c2cc(C(=O)NN3CCOCC3)c3ccccc3n2)cc1	aSyn 5UTR act -93
O=C(Nc1cccs1)Nc1ccccc1Br	aSyn 5UTR act -89.4
COC(=O)c1sc(NC(=O)Cc2cccs2)nc1C	aSyn 5UTR act -69
O=[N+]([O-])c1ccc(Cc2nnc(-c3ccccc3Cl)o2)cc1	aSyn 5UTR act -172
Fc1ccc(Cc2nnc(-c3cccs3)o2)cc1	aSyn 5UTR act -114.1
CCOC(=O)c1c(C)[nH]c(N=Nc2ccccc2C)c1C	aSyn 5UTR act -212.8
CC(=O)c1ccc(NC(=O)CSc2nc(=O)cc(N)n2-c2ccccc2)cc1	aSyn 5UTR act -143
CCSc1ncc(/C=N/Nc2ccc(Cl)cc2)n1C	aSyn 5UTR act -181
CC(C)(C)Nc1ncnc2c1cnn2-c1ccccc1	aSyn 5UTR act -104
CCNc1nc(-c2ccc(OC(F)F)cc2)c(C)s1	aSyn 5UTR act -72
CC(=O)NC(CSC(CC(=O)c1ccco1)c1ccc(C)cc1)C(=O)O (stereo not drawn)	aSyn 5UTR act -89.5
O=c1oc(-c2ccc(Br)cc2)nc2ccccc12	aSyn 5UTR act -130
O=C(/C=C/NCc1cccnc1)c1ccc(-c2ccccc2)cc1	aSyn 5UTR act -81
O=C(Nc1ccccn1)c1ccc(Cl)s1	aSyn 5UTR act -129
CCc1ccc2c(c1)C(=O)c1ccccc1C2=O	aSyn 5UTR act -199
COc1ccc(C(=O)/C(=C/O)N=Nc2ccc(F)cc2)cc1	aSyn 5UTR act -64
O=c1oc2ccccc2cc1-c1nnc(-c2cccc(Br)c2)o1	aSyn 5UTR act -98
Cc1ccccc1-n1c(C)nnc1SCc1nc2ccccc2s1	aSyn 5UTR act -250
Cc1ccc(NC(=S)N/N=C/c2ccc([N+](=O)[O-])s2)cc1	aSyn 5UTR act -74
O=C(/C=C/c1ccc(-c2ccccc2[N+](=O)[O-])o1)c1ccccc1	aSyn 5UTR act -120
CC(=O)c1c(C)[nH]c(C(=O)CSc2nnc3ccccn23)c1C	aSyn 5UTR act -85
CSc1nncc(/C(C)=N\Nc2ccccc2C)n1	aSyn 5UTR act -81.3
COc1cccc(NC(=O)c2ccc(-c3ccccc3[N+](=O)[O-])o2)c1	aSyn 5UTR act -99.8
Cc1sc2ncnc(NCC(O)c3ccccc3)c2c1C (stereo not drawn)	aSyn 5UTR act -104
OCC1CCCN(C(=S)Nc2ccc(Oc3ccccc3)cc2)C1 (stereo not drawn)	aSyn 5UTR act -135
C/C(=N\NC(=O)c1ccco1)c1ccc(NC(=O)c2cccs2)cc1	aSyn 5UTR act -106
CCC(=O)Nc1ccc2nc(C3CC3)n(Cc3ccc(C(C)(C)C)cc3)c(=O)c2c1	aSyn 5UTR act -149.6
Cc1cc(C)c2c(N)c(C(=O)Nc3ccccc3Cl)sc2n1	aSyn 5UTR act -105
O=c1oc2cc(OCc3c(F)cccc3Cl)ccc2cc1-c1ccccn1	aSyn 5UTR act -107.4
O=C(NC1CCCCCC1)C(=S)NC1CCCCC1	aSyn 5UTR act -97.9
Cc1ccc(NC(=O)Nc2ccc3c(c2)nc(C)n3C)cc1C	aSyn 5UTR act -127
O=C(/C=C/c1ccccc1Cl)NNC(=O)c1cccs1	aSyn 5UTR act -83
CC1CCc2c(nc3ncnn3c2NCCc2ccccc2F)C1 (stereo not drawn)	aSyn 5UTR act -69
N#Cc1nc(-c2ccccc2Cl)oc1N1CCCCC1	aSyn 5UTR act -69
COc1cc(/C=N/NS(=O)(=O)c2ccc3ccccc3c2)ccc1OCc1ccc(C(=O)O)cc1	none
CCOC(=O)Cc1ccc(NC(=O)c2ccc(C(C)(C)C)cc2)cc1	none
CC(=O)c1c(C)[nH]c(C(=O)Nc2ccc(Cl)cc2)c1C	aSyn 5UTR act -195
O=C(Nc1ccc(N2CCCCC2)cc1)c1ccc([N+](=O)[O-])o1	aSyn 5UTR act -214
Cc1ccc(NC(=O)C(=O)NCc2ccccn2)cc1	aSyn 5UTR act -110

Assay outcomes: PubChem, Broad Institute
